# Source: PubChem BioAssay (NCATS)
# Values joined by “and” are separate entries in the source; they are usually repeats but may differ in a detail not shown here. Equal entries are not always repeated. Results filed as inconclusive are left out. Where a call stands in place of a potency, no number is given. Active and inactive are the calls of the source. Calls come from the whole dose curve; as a rule, active = well fitted curve in the direction sought with a large enough effect; inconclusive = small, poorly fitted or top-dose-only effect, or another doubt; inactive = no such curve, though single readings can be large; an effect the other way counts as inactive or inconclusive.
# Experiments:
# [1] = qHTS assay to identify small molecule inhibitors of chordoma cells - UCH-2 (AID 1259356); note: series mostly up to about 46 µM
# [2] = P-glycoprotein substrates identified in KB-8-5-11 adenocarcinoma cell line, qHTS therapeutic library screen (AID 1346987); note: nearly all actives have a fitted effect of over 65% in size; note: potency is the fitted concentration of half-maximal effect
# In short: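 KB-8-5-11: colchicine-selected sub-line of KB-3-1 over-expressing P-gp; assay medium lacked colchicine. 72 h drug exposure at 37 degree C, CellTiter-Glo.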
# [3] = qHTS assay to identify small molecule inhibitors of chordoma cells - UCH-1 (AID 1259355); note: nearly all actives have a fitted effect of over 55% in size; note: potency is the fitted concentration of half-maximal effect; series mostly up to about 46 µM
# In short: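 Cells (800/well) were seeded and left overnight at 37 C, 5% CO2, then treated with drugs at 15 concentrations plus a combination mix of auranofin, camptothecin, doxorubicin, rubitecan and topotecan. Viability after 48hr was read by CellTiter-Glo luminescence.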
# [4] = P-glycoprotein substrates identified in KB-3-1 adenocarcinoma cell line, qHTS therapeutic library screen (AID 1346986); note: nearly all actives have a fitted effect of over 60% in size
# In short: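 Compounds were tested in dose-response against KB-3-1 and KB-8-5-11 cells at 37 degree C for 72 h, and viability was measured by luminescence. AC50 values came from curve fitting with class-based activity calls.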
# [5] = Identifying Small Molecule Inhibitors of Pancreatic Cancer Stem Cells (A2780, Spheroid) (AID 1259357); conditions: Potency: A2780 spheroid viability;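 note: compound exposure lasted 48 h before the ATP luminescence read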
# In short: (§1)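 Cytotoxicity read by CellTiter-Glo luminescence after 48 h compound exposure at 37C; percent activity scaled between DMSO-treated cells and cell-free wells. Spheroid formats used cells pre-formed 14 days in stem cell media on hydrogel.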
# [6] = Identifying Small Molecule Inhibitors of Pancreatic Cancer Stem Cells (SN12C, Adherent) (AID 1259358);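 note: cell survival measured after 48 h of compound exposure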
# In short: (§2)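 Spheroids grown 14 days in stem cell media on hydrogel-coated nonadherent plates; 2D lines seeded directly. Compounds added after 4 h attachment, 48 h at 37C, 5% CO2; CellTiter-Glo luminescence normalized to DMSO (no inhibition) and no-cell wells (full inhibition).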
# [7] = Identifying Small Molecule Inhibitors of Pancreatic Cancer Stem Cells (SN12C, Spheroid) (AID 1259360); conditions: Potency: SN12C spheroid viability
# In short: as §1
# [8] = Identifying Small Molecule Inhibitors of Pancreatic Cancer Stem Cells (A278, Adherent) (AID 1259361); note: nearly all actives have a fitted effect of over 35% in size
# In short: as §2
# [9] = Identifying Small Molecule Inhibitors of Pancreatic Cancer Stem Cells (Panc1, Adherent) (AID 1259362); conditions: Potency: viability;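 note: compound exposure lasted 48 h before the viability read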
# In short: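 Luminescent ATP readout (CellTiter-Glo) quantifies surviving cells after a 48 h drug incubation. Normalization uses DMSO wells as no inhibition and media-only wells as full inhibition; bortezomib served as positive control.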
smiles,measurement,setting,value
CC1(C)O[C@@H]2C[C@H]3[C@@H]4CCC5=CC(=O)C=C[C@]5(C)[C@H]4[C@@H](O)C[C@]3(C)[C@]2(C(=O)CO)O1,Potency,[1],inactive
same,Potency,[2],inactive
O=C(O)c1cc(O)c2c(c1)[O][Bi][O]2,Potency,[1],inactive
same,Potency,[2],inactive
CCCCC/C=C\C/C=C\CCCCCCCC(=O)O,Potency,[1],inactive
same,Potency,[2],inactive
CC[C@@H](C(=O)O)[C@@H]1O[C@@H]([C@@H](C)[C@H](O)[C@H](C)C(=O)[C@H](CC)[C@H]2O[C@]3(C=C[C@@H](O)[C@]4(CC[C@@](C)([C@H]5CC[C@](O)(CC)[C@H](C)O5)O4)O3)[C@H](C)C[C@@H]2C)[C@@H](C)C[C@@H]1C,Potency,[3],3550 nM (active)
same,Potency,[2],2.31 µM (active)
CCCCC(=O)O[C@]1(C(=O)CO)[C@H](C)C[C@H]2[C@@H]3CCC4=CC(=O)C=C[C@]4(C)[C@@]3(F)[C@@H](O)C[C@@]21C,Potency,[1],inactive
same,Potency,[2],inactive
CCCCC(CC)COC(=O)CC(C(=O)OCC(CC)CCCC)S(=O)(=O)O (stereo not given),Potency,[1],inactive
same,Potency,[2],inactive
CCCCCCCC/C=C\CCCCCCCC(=O)O,Potency,[1],inactive
same,Potency,[2],inactive
COC(C(=O)C(O)C(C)O)C1Cc2cc3cc(OC4CC(OC5CC(O)C(O)C(C)O5)C(O)C(C)O4)c(C)c(O)c3c(O)c2C(=O)C1OC1CC(OC2CC(OC3CC(C)(O)C(O)C(C)O3)C(O)C(C)O2)C(O)C(C)O1 (stereo not given),Potency,[1],inactive
same,Potency,[2],inactive
CO[C@H]1C=CO[C@@]2(C)Oc3c(C)c(O)c4c(O)c(c5c(c4c3C2=O)=NC2(CCN(CC(C)C)CC2)N=5)NC(=O)/C(C)=C\C=C/[C@H](C)[C@H](O)[C@@H](C)[C@@H](O)[C@@H](C)[C@H](OC(C)=O)[C@@H]1C,Potency,[1],inactive
CCC(=O)NCCC1CCc2ccc3c(c21)CCO3 (stereo not given),Potency,[1],inactive
CCc1ccc2c(c1)N(CC(C)CN(C)C)c1ccccc1S2 (stereo not given),Potency,[1],inactive
same,Potency,[2],25.9 µM (active)
CC(C)NCC1CCc2cc(CO)c([N+](=O)[O-])cc2N1 (stereo not given),Potency,[1],inactive
same,Potency,[2],inactive
C=CC1=C(C)C2=CC3=NC(=C(CC(=O)[O-])C4=NC(=C(C)C4=C([O-])[O-])C=c4[n-]c(c(C)c4CC)=CC1=N2)C(CCC(=O)[O-])C3C.[Cu+2].[Na+].[Na+].[Na+] (stereo not given),Potency,[1],inactive
CC1(C)S[C@@H]2[C@H](NC(=O)Cc3ccccc3)C(=O)N2[C@H]1C(=O)O,Potency,[1],inactive
same,Potency,[2],inactive
CC1=C(/C=C/C(C)=C/C=C/C(C)=C/C=C/C=C(C)/C=C/C=C(C)/C=C/C2=C(C)CCCC2(C)C)C(C)(C)CCC1,Potency,[1],inactive
same,Potency,[2],inactive
OCCO[C@@H]1[C@@H](O)[C@H](O)[C@@H](CO)O[C@@H]1O,Potency,[1],inactive
same,Potency,[2],inactive
CC(Oc1ccccc1)C(=O)N[C@@H]1C(=O)N2[C@@H]1SC(C)(C)[C@@H]2C(=O)O (stereo not given in full),Potency,[1],inactive
same,Potency,[2],inactive
CCCCC(C)(O)C/C=C/[C@H]1[C@H](O)CC(=O)[C@@H]1CCCCCCC(=O)OC (stereo not given in full),Potency,[1],inactive
same,Potency,[2],inactive
CC(C)=O,Potency,[1],inactive
CC(=O)Oc1cc(C)c(OC(C)=O)c2ccccc12,Potency,[1],inactive
same,Potency,[2],inactive
CC1=C(/C=C/C(C)=C/C=C/C(C)=C/CO)C(C)(C)CCC1,Potency,[3],inactive
same,Potency,[2],inactive
O=S(=O)(O)O,Potency,[1],inactive
same,Potency,[2],inactive
CC(=O)Oc1c(C)cc(OCC(O)CNC(C)C)c(C)c1C (stereo not given),Potency,[1],inactive
same,Potency,[2],inactive
COc1cc2c(cc1O)CCN[C@]21CS[C@@H]2c3c(OC(C)=O)c(C)c4c(c3[C@H](COC1=O)N1[C@@H]2[C@H]2c3c(cc(C)c(OC)c3O)C[C@@H]([C@@H]1O)N2C)OCO4,Potency,[1],inactive
same,Potency,[2],1.46 µM (active) and 1.41 µM (active)
C=CCSSSCC=C,Potency,[1],inactive
same,Potency,[2],inactive
O=S(=O)(O)c1ccc2c(N=Nc3ccc(S(=O)(=O)O)c4ccccc34)c(O)c(S(=O)(=O)O)cc2c1,Potency,[1],inactive
Nc1c(Br)cc(Br)cc1CNC1CCC(O)CC1 (stereo not given),Potency,[1],inactive
CCc1c(CC(N)=O)c2cc(OCCCP(=O)(O)O)ccc2n1Cc1ccccc1,Potency,[4],inactive
O=C1C(=O)c2ncccc2-c2cccnc21,Potency,[1],inactive
same,Potency,[2],1.16 µM (active)
COc1cccc(-n2nc(C(=O)O)cc2-c2ccc(C3CCCCC3)c(Cl)c2)c1,Potency,[4],inactive
CCC1(Cc2ccc(N)cc2)CCC(=O)NC1=O (stereo not given),Potency,[5],inactive
same,Potency,[6],inactive
same,Potency,[7],inactive
same,IC50 (viability decrease),[8],inactive
O=c1cc(C2=CC=CC3Sc4ccccc4SC23)oc(N2CCOCC2)c1 (stereo not given),Potency,[6],inactive
same,Potency,[7],inactive
same,Potency,[9],inactive
Cc1nnc(C(C)C)n1C1CC2CCC(C1)N2CC[C@H](NC(=O)C1CCC(F)(F)CC1)c1ccccc1 (stereo not given in full),Potency,[6],inactive
same,Potency,[7],inactive
same,Potency,[2],inactive
O=C(/C=C/c1ccc(O)cc1)OCC1=C[C@@H](O)[C@@H]2C=CO[C@@H](O[C@@H]3O[C@H](CO)[C@@H](O)[C@H](O)[C@H]3O)[C@H]12,Potency,[4],inactive
CCOC(=O)O[C@]1(C(=O)COC(=O)CC)CC[C@H]2[C@@H]3CCC4=CC(=O)C=C[C@]4(C)[C@H]3[C@@H](O)C[C@@]21C,Potency,[1],inactive
same,Potency,[2],inactive
